M1 ag: activates human CHRM1 receptor; P11229; CHO-K1 hM1, Fluo-8 calcium fluorescence, agonist mode; 0% DMSO, 100% acetylcholine EC100; activation, % at 3 µM; 0.33% of 360,000 active; AID 588814;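 active = activation above the run's mean compound activation plus 3 SD, cut at about 16% in these data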;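 also: peak over basal fluorescence ratio within a 140 s kinetic read after compound addition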
Target sequence (P11229 whole entry, looked up): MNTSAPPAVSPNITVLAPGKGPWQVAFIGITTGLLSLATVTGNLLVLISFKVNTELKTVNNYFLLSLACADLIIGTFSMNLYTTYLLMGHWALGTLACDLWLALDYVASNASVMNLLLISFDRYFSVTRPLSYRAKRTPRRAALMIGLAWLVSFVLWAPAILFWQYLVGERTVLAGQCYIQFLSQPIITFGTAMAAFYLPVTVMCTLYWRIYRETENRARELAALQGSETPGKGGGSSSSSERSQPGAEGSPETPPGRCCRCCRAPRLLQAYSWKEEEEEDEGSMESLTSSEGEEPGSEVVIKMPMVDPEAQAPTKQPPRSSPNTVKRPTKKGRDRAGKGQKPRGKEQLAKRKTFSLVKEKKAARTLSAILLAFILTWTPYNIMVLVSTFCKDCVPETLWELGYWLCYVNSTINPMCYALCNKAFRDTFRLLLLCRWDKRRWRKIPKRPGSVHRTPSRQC
M1 PAM: human CHRM1 positive allosteric modulation. P11229. activation, % at 3 µM. 0.088% of 360,000 active. CHO-K1 hM1, Fluo-8 calcium fluorescence, ACh EC20; 0% = ACh EC20, 100% = maximal ACh; in the data active = activation above about 19%, passing the limit was not always enough
M1 antag: human CHRM1 antagonism; 1.3% of 360,000 active; AID 588852; CHO-K1 hM1, Fluo-8 calcium fluorescence, ACh EC80 antagonist; inhibition, % at 3 µM;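 active = percent inhibition above its own plate's cutoff, namely the mean of that plate's compound wells plus 3 SD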;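 also: peak over basal fluorescence ratio during 140 s after agonist addition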
M1 PAM parental: nonselective activator or artifact in parental CHO-K1 calcium assay; ATP EC20, Fluo-8 calcium fluorescence; 0% at ATP EC20, 100% at ATP max; activation, % at 3 µM; 0.02% of 360,000 active; AID 602247;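 active = activation above the run cutoff, the mean activation of all test compounds plus 3 SD, cut at about 40% in these data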;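 also: peak over basal fluorescence ratio in a 140 s read after ATP addition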
CHO-K1 Ca antag: M1 antagonist counterscreen hit in parental CHO-K1 cells; ATP-induced calcium, Fluo-8 fluorescence; inhibition, % at 3 µM; 0.6% of 360,000 active;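 active = inhibition above a per-plate cutoff, the plate's mean sample inhibition plus 3 SD, cut at about 24% in these data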
CHO-K1 Ca ag: nonselective activator or artifact in parental CHO-K1 cells; Fluo-8 calcium fluorescence; scaled to maximal ATP response, vehicle zero; activation, % at 3 µM; 0.48% of 360,000 active; AID 602248; in the data active = activation above about 15%;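 also: untransfected CHO-K1 host cells lacking M1 receptor as counterscreen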
Of the large screens only hits and unclear results are named; the others gave an inactive call. An excerpt weighted towards active compounds, which were near 2.4% of everything screened.

Cn1c(N2CCN(C(c3ccccc3)c3ccccc3)CC2)nc2ccccc21	M1 antag 32, CHO-K1 Ca antag 25
CCOC(=O)Cc1csc(NC(=O)c2sc3nc4ccc(C)cc4cc3c2N)n1	M1 PAM 34
O=C(Nc1ccc(N2CCCC2)cc1)c1ccc(Cl)cc1Cl	none
CC1CCC(=O)N(CCC#N)CC1 (configuration not stated)	none
COc1ccc(-c2ccc(CN3C(C)C(=O)N(Cc4cn(CC5CCCCC5)nn4)CCS3(=O)=O)cc2)cc1 (configuration not stated)	CHO-K1 Ca antag 25
CCN(CC)C(=O)C1CCCN(C(=O)CCn2nnnc2CN2CCOCC2)C1 (configuration not stated)	none
C[C@@H]1CN([C@@H](C)CO)C(=O)c2cc(Br)cnc2O[C@H]1CN(C)C(=O)CCN1CCCCC1	none
COc1cccc(Nc2ncnc3ccccc23)c1	none
COc1cccc(CN(C)C(=O)c2cccc(S(=O)(=O)N3CCN(c4ccc(F)cc4)CC3)c2)c1OC	M1 antag 28.1
O=C(N/N=C/c1ccccc1[N+](=O)[O-])c1ccncc1	M1 PAM 26
O=C(Nc1ccc([N+](=O)[O-])cc1)Nc1ccc(OC(F)F)c(Cl)c1	M1 antag 40, CHO-K1 Ca antag 25, CHO-K1 Ca ag 32
C=CCN1C(=O)CSc2ccc(C(=O)NCc3ccc(F)cc3)cc21	none
COc1ccc(C(=O)N2CCC(C(=O)Nc3ccccc3OC)CC2)cc1	none
O=C(NCc1cccnc1)c1cc([N+](=O)[O-])ccc1N1CCOCC1	M1 ag 20
Nn1c(SCC(=O)Nc2ccccc2F)nnc1C1CCCCC1	none
COc1ccccc1/C=C/CN1CCC(Oc2ccc(C(=O)N3CCCC3)cc2)CC1	M1 antag 73, CHO-K1 Ca antag 26
O=C(Cn1[nH]c(=O)c2ccccc2c1=O)N1CCN(S(=O)(=O)c2ccc(Cl)cc2)CC1	none
COc1ccc(NC(=O)COc2coc(CN3CCc4ccccc4C3)cc2=O)cc1	none
COc1ccccc1-c1cc2nc(-c3ccccc3)cc(N3CCN(C(=O)c4ccco4)CC3)n2n1	none
COc1cc(C(C#N)N2CCC(c3ccccc3)=N2)ccc1O (configuration not stated)	none
Cc1ccc(S(=O)(=O)Nc2ccc3c(c2)C(=O)N([C@@H](C)CO)C[C@@H](C)[C@@H](CN(C)S(=O)(=O)c2ccccc2)OCCCC[C@H](C)O3)cc1	CHO-K1 Ca antag 24
CCCCc1ccc(NC(=O)CSc2nc(=O)n(CCN(CC)CC)c3c2CCCC3)cc1	M1 antag 66
CN(C)CCN(C(=O)C1=COCCO1)c1nc2ccc(F)cc2s1	none
O=C(Nc1cc(=O)c2ccccc2o1)N1CCOCC1	M1 antag 31.1
COc1ccc(Nc2cc(Nc3cc(OC)c(OC)c(OC)c3)ncn2)cc1	none
CN(C)N(C(=O)c1cc(-c2cccs2)nn1-c1ccccc1)C1CCS(=O)(=O)C1 (configuration not stated)	none
CC(=O)c1cn(CC(=O)Nc2ccccc2C(F)(F)F)c2ccccc12	CHO-K1 Ca antag 27
COCCNC(=O)C(=O)NCC1OCCN1S(=O)(=O)c1ccc(F)cc1 (configuration not stated)	none
NC1=NC(c2ccccc2C(F)(F)F)N(c2ccc(F)c(Cl)c2)C(N)=N1 (configuration not stated)	none
Cc1cccc(OCC(=O)Nc2ccc3c(c2)nc(CCN2CCCCC2)n3C)c1	none
COc1ccccc1CN(C)C[C@H]1OCc2cnnn2CCCC(=O)N([C@@H](C)CO)C[C@@H]1C	M1 antag 102
Cc1c(NC(=O)c2nn3c(C(F)(F)F)cc(-c4ccccc4)nc3c2Cl)c(=O)n(-c2ccccc2)n1C	none
CCC(=O)c1ccccc1OCCCN1CCC(Cc2ccccc2)CC1	M1 antag 92
COc1cc(C(C)=O)ccc1OCCCN1CCC(Cc2ccccc2)CC1	M1 antag 43.8
CCOCCCN(C(=O)CNC(=O)c1ccco1)C(C(=O)NC1CCCC1)c1ccccc1C (configuration not stated)	CHO-K1 Ca antag 44
COc1ccc(NC(=O)Nc2cccc([N+](=O)[O-])c2)cc1Cl	CHO-K1 Ca antag 30
O=C(c1cc(C2CC2)nn1-c1ccccc1)N1CCN(S(=O)(=O)c2cccc(F)c2)CC1	M1 antag 30
CCCCSc1nc2[nH]ncc2c(=O)[nH]1	none
CC1CC(C)CN(c2nc3c(c(=O)[nH]c(=O)n3C)n2CCCSc2nc3ccccc3s2)C1 (configuration not stated)	none
CCC1CCCCN1CCCNC(=O)c1ccc2c(c1)N(Cc1c(F)cccc1Cl)C(=O)CS2 (configuration not stated)	M1 antag 100
CCn1c(SCC(=O)Nc2ccc3[nH]c(=O)[nH]c3c2)nc2ccccc21	M1 antag 50
O=C(Cn1cc(S(=O)(=O)Cc2ccccc2F)c2ccccc21)N1CCOCC1	none
CC(=O)c1cccc(OCc2cc(C(=O)N3C[C@@H](C)O[C@@H](C)C3)no2)c1	CHO-K1 Ca antag 59
COc1cc(/C=N/NC(=O)c2nc(-c3ccccc3)n(-c3ccccc3)n2)ccc1O	none
Cc1ccccc1CN1CCN(CC(=O)NC(C)c2ccccc2)CC1 (configuration not stated)	none
CCCCCCCCS(=O)C1CCS(=O)(=O)C1 (configuration not stated)	none
CSc1ccc2c(c1)C(N1CCN(C)CC1)Cc1ccc(F)cc1S2 (configuration not stated)	M1 antag 69
CC(C)Cn1c(N)c(C(=O)COC(=O)COc2cccc(C(F)(F)F)c2)c(=O)n(C)c1=O	M1 antag 31.6, CHO-K1 Ca ag 15.2
Cc1ccccc1Nc1nnc(-c2ccc(C(=O)NCCO)cc2)c2ccccc12	none
CCC(=O)c1ccc(OCc2ccc(C(=O)c3ccccc3)cc2)cc1	M1 antag 51.0
O=c1cc2c(nn1Cc1cccc(Cl)c1)-c1ccccc1CC2	CHO-K1 Ca antag 47
O=C(Oc1cccc(Nc2ncnc3ccccc23)c1)c1ccccc1Cl	M1 antag 25, CHO-K1 Ca antag 25
CC1(c2ccc(Cl)c(Cl)c2)NC(=S)N2C1NC(=S)N2c1ccccc1 (configuration not stated)	none
CCOC(=O)c1ccccc1NC(=O)CSc1nc(N)cc(=O)[nH]1	none
COc1ccc(NC(=O)COc2ccccc2)cc1Cl	none
O=C(Nc1ccccc1N1CCN(C(=O)c2ccc(Cl)cc2)CC1)c1ccc(Br)cc1	CHO-K1 Ca antag 27
CN(C(=O)COC(=O)c1nc(-c2ccccc2)n(-c2ccccc2)n1)C1CCS(=O)(=O)C1 (configuration not stated)	M1 antag 64
CCC1(c2ccc(F)cc2)NC(=O)N(CC(=O)c2cc(C)n(C3CC3)c2C)C1=O (configuration not stated)	M1 ag 30.3, CHO-K1 Ca ag 25.6
COc1ccc2c3c(cccc13)C(=O)CC2	M1 ag 119, CHO-K1 Ca ag 30
COc1ccccc1CNS(=O)(=O)c1ccc2c(c1)CC(C)N2C(=O)C1CC1 (configuration not stated)	none
Cc1ccc(C(C(=O)NCc2ccc(F)cc2)N(Cc2ccco2)C(=O)c2snc(C(N)=O)c2N)o1 (configuration not stated)	M1 antag 35
CC(C)[C@@H]1CN=C(N)N1C[C@@H]1CCCN1C[C@H](C)N1C[C@@H](Cc2ccccc2)N(CCc2ccc(Cl)c(Cl)c2)C1=N	M1 antag 46
